Consider 101 compounds from PubChem BioAssay AID778 (Sanford-Burnham Center for Chemical Genomics, 2007).

The campaign covered roughly 96,000 compounds. About 20,000 (21%) were called active. These entries were drawn from the full list. Values without a mark were called inactive.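 Rule for the calls: active = CYP2C19 inhibition above a set limit at 5 µM in the primary screen (cut at about 50% in these data); inactive = the rest.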

Broadly, the inhibition is the drop in the measured response relative to a control, in per cent.

For this assay, the target named is Cytochrome P450 2C19 (Homo sapiens) (UniProt P33261). Put plainly: blockers of cytochrome P450 2C19 activity – biochemical, luminescence, ADME assay, primary screen (AID 778).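 Note: plate controls were negative control wells for no effect and 2.5 mM tranylcypromine positive control for full effect.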 The conditions noted are these: CYP2C19 Supersomes, luciferin-H EGE luminescence, 30 min; at 5 µM; hits give high values.
Cytochrome P450 2C19 (Homo sapiens), sequence (P33261 whole entry, looked up): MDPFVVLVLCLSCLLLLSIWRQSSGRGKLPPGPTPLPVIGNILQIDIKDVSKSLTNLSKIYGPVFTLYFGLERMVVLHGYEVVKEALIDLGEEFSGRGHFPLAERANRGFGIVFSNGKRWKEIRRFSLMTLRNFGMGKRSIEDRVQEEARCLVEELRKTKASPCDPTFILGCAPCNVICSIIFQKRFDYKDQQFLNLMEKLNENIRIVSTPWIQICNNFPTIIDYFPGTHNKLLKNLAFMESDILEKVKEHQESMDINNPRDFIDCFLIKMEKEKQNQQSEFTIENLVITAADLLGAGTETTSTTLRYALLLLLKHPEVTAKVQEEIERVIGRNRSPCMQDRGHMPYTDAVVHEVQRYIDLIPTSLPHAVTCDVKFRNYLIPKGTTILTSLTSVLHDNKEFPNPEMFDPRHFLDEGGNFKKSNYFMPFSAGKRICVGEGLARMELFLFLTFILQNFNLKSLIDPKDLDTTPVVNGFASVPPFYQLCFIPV
Take `O=C1CC(c2cccc(F)c2)C2=C(CCCC2=O)N1` (stereo unspecified): the inhibition is 8.1%.

In the case of `CC(C)(C)NC(=O)NC(=O)COC(=O)Cn1c(C(F)(F)F)nc2ccccc21`, the inhibition was 54.6% (active).

As for `COc1ccccc1-c1nc(C#N)c(N2CCC(C(N)=O)CC2)o1`, the inhibition is -9.9%.

`CCCc1[nH]nc2c1C(c1ccc(Br)s1)C(C#N)=C(N)O2` (stereo unspecified): the inhibition was 34.4%.

In the case of `Cc1ccccc1OC(=O)Cn1c(C(F)(F)F)nc2ccccc21`, the inhibition is 35.4%.

On to `CCC(C)Sc1nc2c(c(=O)[nH]c(=O)n2C)n1CC(O)COc1cccc2ccccc12` (stereo unspecified), for which the inhibition was 14.5%.

With `CC1CC2=C(CC1/C=N/NC(N)=S)C(C)(C)CCC2` (stereo unspecified), the inhibition is 30.6%.

Regarding `Cc1ccc(CNC(=O)C2CC(c3ccccc3[N+](=O)[O-])=NO2)o1` (stereo unspecified), the inhibition was 61.7% (active).

With `COC(=O)N1CN(C(=O)OC)CN(C(=O)OC)C1`, the inhibition is -10.2%.

As to `CCN(CC)c1ccc(C2C3CCCCC3(O)CCN2CC(=O)Nc2ccccc2)cc1` (stereo unspecified), the inhibition is 21.9%.

`Cc1ccc(S(=O)(=O)c2nc(NCCCn3ccnc3)sc2Cl)cc1`: the inhibition was 99.4% (active).

Regarding `O=C(O)Cc1ccc(NC(=O)C2CCCCC2C(=O)O)cc1` (stereo unspecified), the inhibition is 2.3%.

For the compound `O=C(CCS(=O)(=O)Cc1ccccc1F)NCCCN1CCCCC1`, the inhibition is 22.6%.

As for `Cc1ccc(S(=O)(=O)N2CCCC2CO)cc1` (stereo unspecified), the inhibition is 18.4%.

Consider `COc1ccc(-c2nn3c(-c4ccccc4)nnc3s2)cc1OC`, for which the inhibition is 0.9%.

Turning to `COCCN1Cc2cccc(C(=O)Nc3ccccc3OC)c2C1=O`, the inhibition is 34.9%.

`Cc1cc(C)c(C#N)c(SCc2[nH]nc3c2C(c2ccccc2)C(C#N)=C(N)O3)n1` (stereo unspecified): the inhibition was -13.6%.

Take `N=C(N)SCc1cccc2ccccc12`: the inhibition is -3.6%.

`Cc1ccsc1-c1nc(CSCC(=O)NCCN2CCCC2)c(C)o1`: the inhibition is 1.6%.

On to `Cc1cc([N+](=O)[O-])c(N2CCC[C@@H]2C(=O)O)c([N+](=O)[O-])c1`, for which the inhibition is -5.1%.

On to `O=C(c1ccc(Cl)cc1)c1cnc(Nc2ccccc2)s1`, for which the inhibition was -10.7%.

For the compound `O=C1CC(Cc2ccccc2)C(=O)N1c1ccc(Cl)cn1` (stereo unspecified), the inhibition was 59.4% (active).

Take `CCOC(=O)Cn1c(N)c(C(=O)OC)sc1=S`: the inhibition is 26.8%.

For `O=C(Nc1c2c(nn1-c1ccc(F)cc1)CS(=O)C2)C12CC3CC(CC(C3)C1)C2` (stereo unspecified), the inhibition is 9.1%.

With `Cc1onc(-c2ccccc2)c1C(=O)Nc1ccccc1C#N`, the inhibition is 86.7% (active).

With `Cc1c(NC(=O)c2coc(=O)c(Br)c2)c(=O)n(-c2ccccc2)n1C`, the inhibition is -16.3%.

In the case of `CCCCCCOC(=O)NCC(O)c1ccccc1` (stereo unspecified), the inhibition was 23.3%.

With `CCOC(=O)c1c(C)[nH]c(C(=O)COc2ccc3c(c2)OCO3)c1C`, the inhibition is 78.4% (active).

As to `COC(=O)c1c(NC(=O)c2cccs2)sc2c1CCCC2`, the inhibition is 29.6%.

`O=C(Nc1nc(-c2ccncc2)cs1)C1COc2ccccc2O1` (stereo unspecified): the inhibition is 96.4% (active).

On to `NC(=O)C1CC=CCC1C(=O)OCC(Cl)=C(Cl)Cl` (stereo unspecified), for which the inhibition was 22%.

On to `CCOc1ccccc1NC(=O)Nc1cc(OC)ccc1OC`, for which the inhibition was 1.1%.

In the case of `CCN(CC)CCN1C(=O)C(=O)/C(=C(/O)c2cnn(-c3ccccc3)c2C)C1c1cccs1` (stereo unspecified), the inhibition was -2%.

As to `O=C(Nc1ccccc1F)c1cc(S(=O)(=O)N2CCCCC2)cs1`, the inhibition is 62% (active).

For the compound `CN1c2ccccc2-c2nc3ccccc3n2C1c1ccco1` (stereo unspecified), the inhibition is 14.2%.

Take `CCOC(=O)c1ccc(NC(=O)CSc2ncccn2)cc1`: the inhibition was 26.9%.

Turning to `Cc1ccc(-c2cc(C(=O)N/N=C/C=C/c3ccco3)c3ccccc3n2)cc1C`, the inhibition is -4.3%.

Turning to `Cc1ccc(-n2nc3cc(Cl)c(NC(=O)c4ccco4)cc3n2)cc1`, the inhibition was 10.3%.

On to `COc1ccc(C(=O)Nc2ccc(F)cc2F)cc1`, for which the inhibition is 12.1%.

In the case of `CC(C)C(=O)Nc1ccc2c(c1)oc1ccccc12`, the inhibition is 13.2%.

For the compound `CCOC(=O)N1CCN(CC(=O)c2ccc3c(c2)CCN3)CC1`, the inhibition was 34.1%.

Take `CC(=O)c1cnn(-c2cc(Oc3ccc(F)cc3)ncn2)c1C`: the inhibition was 46.1%.

Turning to `O=C(CSc1nnc(-c2ccccn2)n1-c1ccccc1)Nc1ccc2c(c1)OCO2`, the inhibition was 5%.

`CCN(CC)Cc1c(C(=O)OC)nnn1-c1nonc1N`: the inhibition was 4.8%.

As to `CCOc1ccc(NC(=O)N(CCC(C)C)C(C)c2ccco2)cc1` (stereo unspecified), the inhibition was 24.3%.

`O=C(CCC(=O)OCc1cccc(C(=O)Oc2ccccc2)c1)Nc1cccc2ccccc12`: the inhibition was 3.8%.

Consider `Fc1ccc(N2N=C(c3cccs3)CC2c2ccco2)c(F)c1` (stereo unspecified), for which the inhibition is 2.3%.

In the case of `CC(=O)Cc1nsc(NC(=O)c2csc3c2CCCC3)n1`, the inhibition is 42.6%.

On to `Cc1nc(Cl)c2oc3ccccc3c2n1`, for which the inhibition is 49.8%.

Take `Cc1ccc(N2CCN(c3ccc(C)cc3)C2c2ccccn2)cc1`: the inhibition is 27.1%.

For the compound `COc1ccc(NC(=S)N2N=CCC2c2ccccc2)cc1` (stereo unspecified), the inhibition is 41.5%.

For the compound `Cc1ccc(C(=O)Nc2ccccc2C(=O)NC2CCCCC2)cc1S(=O)(=O)N1CCOCC1`, the inhibition was 21.5%.

Consider `O=c1c2ccccc2nc2n1C(CSc1ccc(Cl)cc1)CN2` (stereo unspecified), for which the inhibition was 18.3%.

As for `Cc1c(Nc2cc(N3CCCC(C)C3)c3nonc3c2[N+](=O)[O-])c(=O)n(-c2ccccc2)n1C` (stereo unspecified), the inhibition is 19.5%.

In the case of `CCN(CC)C(=O)CSc1nnc(-c2ccc(S(=O)(=O)NCc3ccccc3Cl)cc2)o1`, the inhibition was 65.4% (active).

Regarding `COc1ccc2c(Cl)c(-c3nnco3)sc2c1`, the inhibition is 19%.

In the case of `COC(=O)C1C(=O)NCC1c1ccc(C)cc1` (stereo unspecified), the inhibition was 10.9%.

For the compound `Nc1c(-c2ccc(F)cc2)cnc2ncnn12`, the inhibition was -14%.

Take `CCOc1ccc(NC(=O)Nc2ccc(N(C)C(C)=O)cc2)cc1`: the inhibition was -7.4%.

With `O=C(NCCc1ccccc1)/C(=C\c1ccc([N+](=O)[O-])cc1)NC(=O)c1ccccc1`, the inhibition is -1.2%.

On to `OCCN1CCOCCOCCN(CCO)CCN(CCO)CC1`, for which the inhibition is 16.6%.

Consider `CCOC(=O)N1CCN(C(=O)CN(c2ccc(C)c(C)c2)S(=O)(=O)c2ccccc2)CC1`, for which the inhibition was 63.2% (active).

In the case of `CC(C)C(c1nnnn1C1CCCC1)N1CCN(c2ccccc2F)CC1` (stereo unspecified), the inhibition was 8%.

With `CCCC(=O)Nc1cc(OCC)c(NC(=O)NC2CCCCC2)cc1OCC`, the inhibition was 10.5%.

For `Cc1ccc(-n2c(C)cc(/C=N/Nc3ccc([N+](=O)[O-])cn3)c2C)c(C)c1`, the inhibition was -0.3%.

In the case of `CC(C(=O)Nc1ccc(F)c(F)c1F)N1CCCCCC1` (stereo unspecified), the inhibition is 64.6% (active).

With `CCOc1ccc(CCNC(=O)C2CCN(c3ccc(N4CCOCC4)nn3)CC2)cc1OCC`, the inhibition was 13.9%.

Take `O=C(Cn1cnc2c(nnn2-c2ccccc2)c1=O)N1CCC(Cc2ccccc2)CC1`: the inhibition is 43.2%.

In the case of `CCOC(=O)c1cc(NC(=O)SCC(=O)O)c(C)nc1C`, the inhibition is 24.3%.

In the case of `O=C(Nc1ncc2c(n1)CC(c1ccco1)CC2=O)c1ccc(Cl)cc1` (stereo unspecified), the inhibition is 28.4%.

Consider `Cc1ccc(SCC(=O)c2cc(C)c(OC(=S)N(C)C)c(C)c2)cc1`, for which the inhibition is 66.7% (active).

Turning to `O=C(NC(C(=O)NCCN1CCOCC1)C12CC3CC(CC(C3)C1)C2)C1CCCCC1` (stereo unspecified), the inhibition was -0.8%.

Take `CC(=O)c1cccc(NC(=O)N2CCCC2C(=O)NCCc2ccccc2)c1` (stereo unspecified): the inhibition is 30.9%.

As to `O=C(/C(=N\O)n1cncn1)c1ccc(Br)cc1Br`, the inhibition was 33.6%.

Turning to `CCCCn1c(CN2CCN(CCO)CC2)nc2ccccc21`, the inhibition was 20.4%.

As to `Cc1oc(-c2ccccc2F)nc1CS(=O)(=O)CC(=O)NCCCN(C)C1CCCCC1`, the inhibition was -10.6%.

In the case of `COc1ccccc1NC(=O)C1=C(C)NC2=C(C(=O)CCC2)C1c1ccc(C)o1` (stereo unspecified), the inhibition was 41.9%.

For `O=C(NCc1ccco1)c1cccn2c(=O)c3c4c(sc3nc12)CCCC4`, the inhibition was 45.2%.

In the case of `Cn1c(CC(=O)Nc2ccccc2)nnc1SCC(=O)c1ccccc1`, the inhibition was 33.2%.

For the compound `COC(=O)c1ccc2c(c1)S(=O)(=O)NC(=NCCCN1CCOCC1)S2`, the inhibition was 6.8%.

For `COc1ccc(OC)c(NC(=O)CSc2nc(N)c(-c3ccccc3)c(=O)[nH]2)c1`, the inhibition was 11.1%.

With `O=C(NCc1ccco1)c1nc(-c2ccccc2)n(-c2ccccc2)n1`, the inhibition was 25.6%.

In the case of `Cn1c(=O)c2c(nc(N3CCCCCC3)n2CC(=O)c2ccc(Br)cc2)n(C)c1=O`, the inhibition was 0.8%.

As to `O=C(Nc1ccc2nc3n(c(=O)c2c1)CCCCC3)c1ccccc1Cl`, the inhibition is 13.1%.

As for `COc1ccc(OC(C)C(=O)Nc2cccnc2)cc1` (stereo unspecified), the inhibition is 7.1%.

As to `CC1=CC(C)(C)N(C(=O)CSc2nccn2C)c2cc(C)ccc21`, the inhibition was 82.8% (active).

Turning to `O=C(NCN1CCN(CCO)CC1)c1cnccn1`, the inhibition is -8.6%.

With `Cc1ccc(S(=O)(=O)NCC(C)NS(C)(=O)=O)cc1` (stereo unspecified), the inhibition is 16.9%.

For `CC(CCc1ccccc1)NC(=O)c1ccc(Br)o1` (stereo unspecified), the inhibition is 57.2% (active).

For the compound `CCCc1nc(N)nc2c1C(=O)CC(C)(C)C2`, the inhibition was 7.6%.

Take `Cc1ccc(Cn2ccc(NC(=O)c3cc(C(C)C)on3)n2)cc1`: the inhibition is 97.2% (active).

As for `CS(=O)(=O)N(CC(=O)Nc1ccc(Cl)c(Cl)c1)C1CCCCC1`, the inhibition was 60.7% (active).

For `CCN(Cc1ccncc1)C(=O)c1cccc(S(=O)(=O)N2CCOCC2)c1`, the inhibition was 97% (active).

In the case of `CC1CCCC(NC(=O)CN2CCN(Cc3ccc(Cl)cc3)C2=O)C1C` (stereo unspecified), the inhibition was 18.3%.

With `c1cc(-n2cnnn2)ccc1NC1=NCCC1`, the inhibition is -15.7%.

With `COc1ccc(OCC(=O)OCC(=O)Nc2ccc(S(=O)(=O)N3CCCCC3)cc2)cc1`, the inhibition was 21.1%.

With `COc1cccc(OC)c1C(=O)Nc1ccc(N2CCCCC2)cc1`, the inhibition was -3.6%.

As for `CCOc1cc(/C=N/O)cc(Br)c1OC`, the inhibition is 45.6%.

On to `C=CCn1c(SCc2c(C(=O)OC)sc(N)c2C(=O)OC)nnc1-c1ccc(Cl)cc1`, for which the inhibition is 57.1% (active).

Turning to `CC1C(c2ccccc2)=[N+]([O-])C2(CCCC2)N1O` (stereo unspecified), the inhibition was 18.6%.

Regarding `Cc1ccc(C(=O)OCC(=O)NCc2ccc3c(c2)OCO3)s1`, the inhibition was 64% (active).
